Screen size: about 53,000 sequences; about 3,700 (7%) were called active.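 Rule for the calls: active = gene knockdowns whose robust z-score for IL-1 alpha signal is at least 2 or at most -2, so actives lie on both sides; inactive = the rest.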 Many of the other results were omitted from the sample, so actives are more common in it than they were.

The nature of this assay: Components of the Cytosolic LPS Sensing Pathway: Gene Identification via Genome-wide siRNA Screen. To be noted: RAW264.7 macrophages, IL-1a HTRF, actives lie on both sides, screened at 100 nM (by protocol), cells primed 5 h with Pam3CSK4 first. The source says:
Non-canonical inflammasome activation by cytosolic LPS is a critical component of the host response to Gram-negative bacterial infection, however we lack a comprehensive understanding of the cellular processes that control this pathway. Here we describe a genome-wide siRNA screen to identify genes regulating the mouse macrophage IL-1 alpha response to cytosolic LPS.
RAW264.7 cells were maintained in complete DMEM media, comprising DMEM with 4.5 g/L glucose, 10% FBS (Gemini Bio-Products, West Sacramento, CA), 2 mM Glutamine (Lonza) and 20 mM HEPES (Lonza), hereafter complete DMEM.
The RNAi screen was conducted in 384-well format using the Ambion Silencer Mouse Genome siRNA Library (#4391425), which consists of three unique, nonoverlapping, nonpooled siRNAs for each of 17,000 gene targets. siRNA reagents ([…]) were stamped into 384-well white flat-bottom microplates (Corning, 3570) using a Velocity11 VPrep liquid handling system (Agilent) integrated into a BioCel robotic platform (Agilent) in columns 1-22, leaving columns 23-24 empty for negative (Ambion, Negative control #1) and positive (mouse Casp4) controls, respectively. The median value of each plate's negative control column was used to normalize sample wells, and the positive control was used to assess transfection efficiency and assay performance.
Lipofectamine RNAiMAX Transfection Reagent ([…]; Invitrogen) was added in […] serum-free, antibiotic-free media to plate wells using a Thermo Scientific Matrix WellMate and Microplate Stacker. Plates were incubated for 45 min at room temperature to allow for the sufficient formation of siRNA-lipid complexes. Cells were seeded at a density of 1x10^4 cells per well in 20 microL media containing 20% (vol/vol) FBS without antibiotics. The final concentration of siRNA in each well was 100 nM. Cells were cultured for 48h at 37 degrees C in 5% CO2 before addition of […] of TLR ligand Pam3CSK4 for 5 hours. The medium was then removed, replaced with […] growth media and cell were transfected with […] of LipidA and TransIT-TKO (Mirus) for 24 hour. At the end of the LipidA treatment, […] of supernatant was transferred to a 384 Greiner Bio-one non-binding low volume plate and […] of IL-1a HTRF reagent (Cisbio, 62MIL1APEH) was added and incubated at room temperature overnight. The plates were read on an EnVision plate reader (PerkinElmer). Cell viability was measured by adding 20ul Cell Titer Glo to the original plate and running a luminescence read on the EnVision. The quantified IL-1a signal for each siRNA gene-targeted well was divided by the median of the negative control wells and multiplied by 100 to achieve a negative control normalized value for each well/siRNA. This normalized value was then used to generate a robust z-score by first taking the log of each value and then by subtracting the median and dividing by the […].
For the sequence GGGCCAUUUUAGGUCCUUUTT against Rbm7, the z-score was 0.112 (inactive). On to GCCAAGAAAAUCAAGUCUCTT against Pknox2, for which the z-score was 0.892 (inactive). The same measure for GCAACUUUUAAUUGGUCUATT against Agrn: -0.537 (inactive); for CGACUAAGGAUGAAAAGCATT against Apbb1ip: -3.04 (active). Turning to CCUUUGCCUUCAGUUUUAUTT against Pramel20, the z-score is 0.864 (inactive). As for “GCUGCUACGUGUUCAAGGUTT against Ctss”, the z-score is 0.00488 (inactive). Then GGGAAUGGGUCUUGUAAACTT against Ppat, with -1.4 (inactive); and GCAGUUGUCAUGCUAAACCTT against Ptpn2, with 2.89 (active); and CGAGCUCAGGUGAGAAAUUTT against Pfpl, with 0.924 (inactive). Then GGCUUCCUAUCUGAUUACUTT against Acsl4, with 0.498 (inactive); and GGAGUCUUGUAAUGAGCUUTT against Zfp54, with 0.898 (inactive). For the sequence GGUGAUGUUCUAACCCUGCTT against Trex1, the z-score was -0.0124 (inactive). Then GGUGAAUCAGACAUACUAUTT against Snupn, with 3.31 (active). With GUUAGAUGCCCUCAAGUUCTT against Trappc6a, the z-score is -0.857 (inactive). On to CCCAAAUUGAUCCUAGCCUTT against Prkar1b, for which the z-score is 0.307 (inactive).

GGCUACCCUUUUGAACCUCTT against Psmd3: the z-score was -2.81 (active). The same measure for GGUAGACCUAGAACAGCACTT against Ttyh2: -0.495 (inactive); for GCUAAAGAUGAGCGUACAUTT against Myh10: 1.44 (inactive); for GGUUCUGAUAGCUCAAGAGTT against Polr2b: -1.96 (inactive). Then GGCCAAUUUCUUCACUUCUTT against Ints11, with -0.809 (inactive); and GGCGAAAAGACCAGUUAUGTT against Man2c1, with 2.31 (active); and GGAUAAUGCUCCAUCAUAGTT against Nab1, with -0.419 (inactive).

As for GCCAUCACAAUUCUAAUCCTT against Vmn2r123, the z-score is -1.54 (inactive). The same measure for GGUGGAUACACAGGACAAATT against Invs: 1.58 (inactive); for GGAGGAUCACCCAUCAAAUTT against Oxct1: -0.083 (inactive); for GGAGUUUCAGCAGUCGUGATT against Prkrip1: -0.94 (inactive).

Consider GGCUGAAAAAUGCUUGAUUTT against Dhdds, for which the z-score was -1.14 (inactive). Then CCCAGGUGAGACCUUUACCTT against Fndc3b, with -1.76 (inactive). Take CUAUCAAGGGCAGUCAACUTT against Olfr1208: the z-score is -2.38 (active). In the case of GGACUUGAUUGAAGUCAUATT against Tmem132d, the z-score is 0.242 (inactive). For the sequence CCAAAUUCCUAUCAAGUUUTT against Ints2, the z-score is 1.98 (inactive). The same measure for “CCUGUCCUGAUGGUGAAACTT against Serpinb3c”: 0.619 (inactive); for GGACCUAAACAACGUGUUGTT against Klf2: 2.74 (active).

Regarding GGCUUAAUGUUGCUUCAGATT against Aven, the z-score is -0.959 (inactive).

As to CCACUGUCCCUAAGGUACUTT against Olfr161, the z-score was -0.292 (inactive). Consider CCUAAGCUUAUCUCAUAUUTT against 4930449I24Rik, for which the z-score is -0.572 (inactive). The same measure for CGCAGACAGUUUGAGGCUGTT against Gpbp1: -2.34 (active); for GGGAGUGGCUCCUCAGAAATT against AW549877: -1.98 (inactive); for GCUCAUGCAUGGCUGUACATT against Gbp9: 0.603 (inactive). Consider GCUGUAUGGGAAGGGUUACTT against Tsen2, for which the z-score was 0.829 (inactive). The same measure for GGUUGAUGAGUUUAGGUUUTT against Cpsf2: 0.264 (inactive); for GCUCGAAUGUGUAAAGACGTT against Csnk1e: 0.982 (inactive); for GGAUUGUCCACAUGGAACUTT against Ccl27a: -0.112 (inactive). Then CCAUGUCCUAACCUGAAACTT against Zic5, with 0.372 (inactive); and GCGGCAUGGACUUAGUAAATT against Fbxo5, with 3.11 (active); and GGACUAUCCAGGAAUCGUGTT against Ergic3, with 0.713 (inactive). Then GCAGGGAGGCAUCUUCUUUTT against Olfr3, with -0.22 (inactive); and CCAGUUGACAGGUUUGAUCTT against Habp4, with -0.255 (inactive). On to GCCAGUACUUAGGUCUAAGTT against Mrps25, for which the z-score is 1.24 (inactive).

For CCAAUCUCCUGUUGUUAAATT against Mlf1, the z-score is 0.557 (inactive).

As for GGUCUUCUUAGCUUUUUUUTT against Plppr1, the z-score is -0.713 (inactive). The same measure for GCAUUUAUAUGAGAUGCAGTT against Fam210a: 0.108 (inactive). As to GGCGUACGUAGACAAGUACTT against Scaf11, the z-score is -2.23 (active).

With GCUAAUAGCCUGCCUAAGGTT against Plekhj1, the z-score was 1.35 (inactive). Take GGUUUCAAUAAUCCAGGAATT against Naa16: the z-score was 0.352 (inactive). The same measure for GCUAAUUCCAAGAAAGAAGTT against Lifr: -0.326 (inactive). GCUGAAACUAACAUUUGAUTT against Anxa3: the z-score is 0.146 (inactive).

Regarding CCUAACCAAGAUCCAAUCUTT against 6330549D23Rik, the z-score is -2.85 (active). For the sequence CCAGCCAUAUCAACCGUAUTT against Lzts3, the z-score was 0.084 (inactive). Take GGGCCUUCAAAAAACUGCCTT against Eva1b: the z-score was 1.75 (inactive).

With GCUCCACACUACGUGUCAUTT against Olfr476, the z-score is 1.66 (inactive). Then GCCGGACAACUCUAAUCAGTT against Herpud1, with 3.22 (active). In the case of CUACCUACUCCAUGUGGUGTT against Gpihbp1, the z-score is -0.55 (inactive).

In the case of GGGCAUGUGAUAGAACAAUTT against Stoml1, the z-score was -0.701 (inactive).

Consider GGCAUGUAAUUUGAUGAUCTT against Mansc1, for which the z-score was -1.48 (inactive).

On to GGUAGAGAGACUGUAAUUATT against Ppp2r1b, for which the z-score is -0.598 (inactive).

For GGCUUUCCUCCAGAUAAACTT against Il6st, the z-score is -0.856 (inactive).

For the sequence CCUCCAUUGAUACUCAAGUTT against Pycr1, the z-score was 0.0219 (inactive). The same measure for CCUACUCGUGUCGUGAUAATT against Rxrb: -0.841 (inactive).

Source of the values: PubChem BioAssay AID1508600 (Functional Genomics Laboratory (NCATS/FGL), 2020).
